# Source: PubChem BioAssay (several laboratories)
# A selection: hits, their analogues and other compounds. The true share with any hit is near 4.7%.
# tim10-1 inh: tim10-1 yeast growth inhibition. 330,000 tested, 2.2% active. inhibition, % at 20 µM. AID 463190. S. cerevisiae tim10-1 ts strain growth, BacTiter-Glo, 24 h;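 active = inhibition of at least 40%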;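 note: mutant grown at 25 °C; 0% = DMSO wells with yeast and 100% = wells holding no yeast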
# tim23-1 inh: tim23-1 yeast growth inhibition; S. cerevisiae tim23-1 growth, BacTiter-Glo luminescence, 24 h; 330,000 tested, 1.3% active; inhibition, % at 20 µM;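 active = growth inhibition of the mutant yeast at or above 50%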;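 note: temperature-sensitive mutant grown at 25 °C; plate controls were DMSO-treated mutant yeast for no effect and medium wells lacking yeast for full effect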
# Calb FLC: affects C. albicans growth with fluconazole; C. albicans CaCi-2 (fluconazole-resistant clinical isolate) + fluconazole, Alamar Blue growth, 48 h; growth inhibition, % (concentration not given with the values); 300,000 tested, 0.57% active; AID 1979;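 active = growth inhibition above about 58% in most replicates, limit read from the data, passing the limit was not always enough; inconclusive = exactly half the replicates above a set limit; inactive = most replicates below a set limit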;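 note: all wells also contain fluconazole at 8 µg/ml as a sub-toxic cotreatment; 0% = median of DMSO wells and 100% = median of geldanamycin control wells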
# PfHsp90 set2: growth inhibition of yeast expressing Plasmodium Hsp90; S. cerevisiae expressing PfHsp90, BacTiter-Glo ATP, 48 h; yeast lacking PDR1 and PDR3 efflux regulators; inhibition, % at 9.4 µM; 310,000 tested, 0.32% active; AID 504621;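 active = every replicate shows inhibition above about 80%, whatever the replicate mean, limit read from the data; inconclusive = mean inhibition reaches the set limit but some replicate falls short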;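 note: 0% = DMSO neutral controls and 100% = 20 µM radicicol positive controls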
# SKKanGAS inh: blocks kanamycin growth of S. pyogenes SKKanGAS strain | BacTiter-Glo, 6 h | inhibition, % at 7.5 µM | 300,000 tested, 1.3% active;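 active = mean replicate score, as percent of positive control median, at least 50; inconclusive = mean below 50 but one replicate at or above 50; inactive = mean and every replicate below 50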;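 note: strain carries kanamycin resistance gene driven by streptokinase promoter and grows in 40 µg/ml kanamycin; loss of luminescence reflects streptokinase promoter inhibition or plain growth inhibition; 0% = median of DMSO wells and 100% = positive control at its reference dose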
# TIM10 inh: TIM10 yeast growth inhibition; inhibition, % at 10 µM; S. cerevisiae TIM10 strain growth, BacTiter-Glo luminescence, 24 h; 330,000 tested, 1.4% active; AID 463195;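 active = inhibition of 40% or more at the single tested concentration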;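 note: wild-type TIM10 isogenic control strain grown at permissive 25 °C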
# tim10-1 confirm: tim10-1 yeast growth inhibition, confirmed. shares compounds with tim10-1 inh. AID 463213. inhibition, % at 20 µM. 7,400 tested, 56% active. S. cerevisiae tim10-1 ts strain growth, BacTiter-Glo, 24 h;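 active = inhibition of yeast growth at or above a set limit in either of two repeat tests at 20 µM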;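 note: tim10-1 mutant grown at permissive 25 °C to find synthetic lethal compounds; 0% = DMSO yeast wells and 100% = medium wells without yeast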
# Active calls of the source: *; ? = inconclusive; · = no result shown.
SMILES,tim10-1 inh,tim23-1 inh,Calb FLC,PfHsp90 set2,SKKanGAS inh,TIM10 inh,tim10-1 confirm
CSc1nnc(-c2cccc(NC(=S)NN)c2)o1,49.0*,5.4,?,-1.2,-14.1,34.2,9.1
Cc1cc(N2CCOCC2)nc2ccc(NC(=S)NCCC(C)C)cc12,43.7*,27.1,10.3,16.1,-0.8,12.4,28.5*
COc1ccc2c(=O)c(-c3ccccc3)coc2c1,-5.0,16.9,-15.9,7.7,0.4,-2.3,·
O=C(Cc1c[nH]c2ccccc12)NCc1ccccc1F,16.9,7.1,-5.1,-26.5,-2.5,-7.1,·
COc1cc(C2C(C(=O)c3cc4ccccc4o3)=C(O)C(=O)N2CCN2CCOCC2)ccc1OCCC(C)C (stereo not given),13.5,1.0,-3.4,-10.4,3.9,1.1,·
O=C(N/N=C/c1ccccn1)c1ccc([N+](=O)[O-])cc1,10.5,0.1,6.5,-11.9,2.6,-2.3,·
C=Cc1ncc(OC)c2c1[nH]c1ccccc12,43.7*,31.2,-9.6,-25.6,-7.4,22.0,37.5*
O=C(CNC(=O)c1ccc(Cl)cc1)OCCCOC(=O)CNC(=O)c1ccc(Cl)cc1,8.1,8.9,4.4,-4.9,3.3,-5.1,·
CC(C)(C)OC(=O)NCC12C=CC(O1)C1C(=O)N(Cc3ccccc3)C(=O)C12 (stereo not given),11.7,10.1,-0.9,49.5,1.5,2.6,·
CCCCC(=O)Nc1nc2ccc(C(=O)OC)cc2s1,46.2*,28.9,-1.3,-24.6,6.3,35.4,20.2
Cc1cccc(C)c1OCCOC(=O)c1n[nH]c2ccccc12,25.8,46.1,5.1,-35.8,4.7,38.1,·
COc1cccc(CN2CCCC(C(=O)N3CCCCC3)C2)c1 (stereo not given),-7.5,19.2,13.8,-0.1,-2.9,7.9,·
O=C(NCCCc1ccccc1)c1cc([N+](=O)[O-])ccc1Cl,40.6*,31.4,-8.5,-3.1,-8.3,10.2,16.2
CCC(C)(C)C1CCc2[nH]nc(C(=O)NCCCNC(=O)OC(C)(C)C)c2C1 (stereo not given),-2.5,16.8,·,16.0,·,17.3,·
Oc1ccc(/C=N/Nc2ccc(Cl)nn2)c(O)c1O,23.5,11.5,?,14.6,0.5,15.1,·
O=C(CC1SC(=Nc2ccccc2)N(CCc2ccccn2)C1=O)Nc1ccc(F)cc1 (stereo not given),15.6,12.9,-3.9,7.6,1.4,24.2,·
CC(=O)N1CCOc2ccc(S(=O)(=O)NC[C@H]3O[C@@H](n4ccc(=O)[nH]c4=O)[C@H](O)[C@@H]3O)cc21,·,·,·,-3.4,·,·,·
CCSc1nc2ccccc2[nH]1,7.0,30.7,-21.9,7.7,12.9,4.6,·
COc1ccc(C(Nc2ccccn2)c2c(NC(=O)c3ccco3)sc(C)c2C)cc1 (stereo not given),41.1*,47.3,13.7,-13.1,8.2,38.1,26.0
COc1ccc(CNC(=O)C2CC(c3ccc(OC)cc3)=NO2)cc1 (stereo not given),-9.8,1.4,-7.4,·,-6.5,-13.5,·
CCOc1ccccc1N1CCN(CC(O)COC2CCCc3ccccc32)CC1 (stereo not given),-14.6,16.8,83.3*,-3.9,11.4,11.8,·
Cc1cc(=O)n2nc(N3CCC(C(=O)NCc4ccccc4Cl)CC3)sc2n1,-1.6,-13.5,25.8,-8.4,4.6,2.4,·
CCCOc1ccc(N2C(=O)CC(SCCN)C2=O)cc1 (stereo not given),42.1*,8.8,24.9,-20.3,8.6,5.6,24.1
CC1=Nc2cc(C(=O)N3CCCCC3)ccc2Sc2ccc(C)cc21,44.8*,32.1,2.1,20.1,8.2,10.2,-0.3
COc1ccc(NC(=O)CSc2nccn2Cc2ccc(F)cc2)cc1,6.9,32.7,2.1,-1.5,6.1,-6.2,·
Nc1nc(N)c(C=Nc2ccc(Br)cc2)c(Nc2ccc(Br)cc2)n1,56.8*,-1.7,6.5,-14.6,100.0*,35.1,32.0*
CCC(C)c1ccc(NC(=O)Nc2cccnc2)cc1 (stereo not given),43.3*,36.0,26.6,-9.3,-19.1,26.0,33.5*
O=C(CCCCCN1C(=O)[C@@H]2Cc3ccccc3CN2C1=O)Nc1cccc(F)c1,45.2*,42.7,0.3,3.8,-6.7,18.5,-10.1
Cc1cccc(C2NC(c3cccc(C)c3)C(C)C(=O)C2C)c1 (stereo not given),6.7,-11.0,9.3,3.8,15.6,-21.3,·
N#CC(C#N)=Cc1cc2ccccc2nc1N1CCOCC1,44.5*,49.4,-1.4,-30.5,-4.6,25.6,21.1
